From PubChem BioAssay
This is a sample that favours compounds with a hit; in the whole collection about 19% have one here.
TGFb SMAD3 inh: qHTS for Inhibitors of TGF-b | HepG2 CAGA-GFP TGF-b/SMAD3 reporter, GFP fluorescence, 18 h; TGF-beta stimulated, 500 pg/mL final | Potency, µM (highest dose often 46.1 µM), actives largely listed as inhibitors | actives 1.2% (n = 410,000) | AID 588855, 2011; further: nearly all actives have a fitted effect of over 65% in size
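HEPG2 CAGA-GFP cells (1000/well, DMEM with 1% FBS) were pre-incubated 2 h at 37 degrees C, given compound by pin tool, then stimulated with TGF-beta at 500 pg/mL final for 18 h before per-cell GFP fluorescence imaging.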
DT40 TDP1 CPT: qHTS for Inhibitors of human tyrosyl-DNA phosphodiesterase 1 (TDP1): qHTS in cells in presence of CPT. chicken DT40 Tdp1-/-;hTDP1 cells + 20 nM CPT, ATP luminescence, 48 h. Potency, µM (titrated, usually from 46.2 µM), most hits filed as inhibitors. actives 12% (n = 420,000); further: nearly all actives have a fitted effect of over 55% in size
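Cell growth measured by CellTiter-Glo luminescence after a minimum 48 h, 37 C compound exposure with 20 nM CPT in Tdp1-knockout DT40 cells stably expressing hTDP1, seeded 400/well; qHTS titration format.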
IL-1B inflam inh: qHTS for Inhibitors of Inflammasome Signaling: IL-1-beta AlphaLISA Primary Screen; THP-1 LPS/ATP IL-1B secretion, AlphaLISA, 16 h; stronger effect = lower value; activity change, % at 57.5 µM; actives 4.7% (n = 360,000); AID 743279, 2014; in the data active means activity change below about -50%; inconclusive means mostly about -30% to -49%
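THP-1 cells pretreated 1 hr with compounds (up to 57.5 uM final), then stimulated with LPS (250 ng/mL final) plus ATP (1.25 mM final); secreted IL-1B measured by AlphaLISA after 16 hr, decreased signal indicating inhibition.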
ASM inhibitor: Inhibitors of Secretory Acid Sphingomyelinase (S-ASM): qHTS; Sphingomyelin phosphodiesterase (Homo sapiens), P17405; placental ASM, HMU-PC fluorogenic substrate, 60 min; Potency, µM (titrated, usually from 57.5 µM), actives largely listed as inhibitors; actives 0.006% (n = 340,000); AID 504937, 2011
Target sequence (P17405 47-631 limits assumed): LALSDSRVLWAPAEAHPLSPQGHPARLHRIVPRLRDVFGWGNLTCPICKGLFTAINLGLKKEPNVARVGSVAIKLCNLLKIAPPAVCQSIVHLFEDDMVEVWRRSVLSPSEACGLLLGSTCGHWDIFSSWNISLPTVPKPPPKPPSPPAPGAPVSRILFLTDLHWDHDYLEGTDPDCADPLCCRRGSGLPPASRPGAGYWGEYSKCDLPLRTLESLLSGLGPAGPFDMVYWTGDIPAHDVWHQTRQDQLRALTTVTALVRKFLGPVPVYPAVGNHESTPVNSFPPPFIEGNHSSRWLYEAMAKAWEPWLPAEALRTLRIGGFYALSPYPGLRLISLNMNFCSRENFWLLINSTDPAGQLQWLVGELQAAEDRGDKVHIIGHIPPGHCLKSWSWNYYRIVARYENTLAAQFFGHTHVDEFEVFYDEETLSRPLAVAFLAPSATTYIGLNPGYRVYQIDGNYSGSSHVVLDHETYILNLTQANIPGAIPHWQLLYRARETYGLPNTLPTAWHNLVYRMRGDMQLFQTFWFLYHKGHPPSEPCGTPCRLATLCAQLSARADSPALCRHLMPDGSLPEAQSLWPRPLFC
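Fluorescence read-out (Ex 386 nm, Em 447 nm) after stopping the reaction at pH 10. Enzyme: ASM from human placenta; substrate HMU-PC0, 9 uM final; 60 min, 37 °C. Compound preincubation 10 min, ambient temperature.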
HepG2 tox: qHTS for Inhibitors of TGF-b: Cytotox Counterscreen | HepG2 CAGA-GFP viability, ATP luminescence, 18 h | Potency, µM (titrated, usually from 46.1 µM), actives largely listed as cytotoxic | actives 0.76% (n = 410,000)
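CellTiter-Glo luminescence gave cytotoxicity after 18 hours at 37 degrees C. The cells were HepG2 CAGA-GFP in 1% FBS DMEM, stimulated with 500 pg/mL TGF-beta after compound addition. %Activity was normalised to no-cell wells (complete cell-killing) and DMSO (no toxicity), and curves were fitted and classified.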
DT40 TDP1 no CPT: qHTS for Inhibitors of human tyrosyl-DNA phosphodiesterase 1 (TDP1): qHTS in cells in absence of CPT; actives 15% (n = 420,000); Potency, µM (top dose mostly 46.2 µM), most hits filed as inhibitors; DT40 Tdp1-/- hTDP1 cells, no CPT, ATP luminescence, 48 h; further: nearly all actives have a fitted effect of over 55% in size
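Compound effects on proliferation are scored in DT40 Tdp1-/-;hTDP1 cells in the absence of CPT. ATP levels (CellTiter-Glo luminescence) are recorded after a ≥48 hr, 37 °C incubation.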
A number is an active result; i = inactive; ? = inconclusive; nt = not tested or not shown. Unless noted, the call rests on the fitted dose curve; in most records, active means well fitted curve in the direction sought with a large enough effect; inconclusive means small, poorly fitted or top-dose-only effect, or another doubt; inactive means no such curve, though single readings can be large; an effect the other way counts as inactive or inconclusive.

SMILES | TGFb SMAD3 inh | DT40 TDP1 CPT | IL-1B inflam inh | ASM inhibitor | HepG2 tox | DT40 TDP1 no CPT
OCC(Cc1ccccc1)Nc1c2ccccc2nc2ccccc12 (stereo not drawn) | ? | ? | -52.4 | i | i | 16.4µM
CCOC(=O)/C=C1/N(C)c2ccccc2C1(C)C | i | i | i | i | i | i
CC(C)C1/C(=N/O)CC(c2ccccc2)NC1c1ccccc1 (stereo not drawn) | i | 16.4µM | i | i | i | 20.6µM
CCN(c1ccccc1)S(=O)(=O)c1ccc2c(c1)CCCN2C(C)=O | i | i | i | i | i | ?
COc1cccc(/C=C/C(=O)OCC(=O)c2ccc(C)c(C)c2)c1OC | i | i | i | i | i | 25.9µM
C=CCN1C2CCCC1CC(NC(=S)Nc1ccc(Cl)cc1)C2 (stereo not drawn) | i | 23µM | i | i | i | ?
COC(=O)c1ccc(Cl)c(S(=O)(=O)N2CCCC2)c1 | i | i | i | i | i | i
O=C(COC(=O)c1ccc(Br)cc1)NCc1ccccc1 | ? | i | i | i | i | i
CC(C)c1nc(SCC(=O)N2CCCC2)c2ccccc2n1 | i | i | ? | i | i | ?
CCN(CC)S(=O)(=O)c1ccc2oc(C(=O)Nc3ccc(OC)cc3OC)c(C)c2c1 | ? | 18.4µM | i | i | i | 11.6µM
C=CCc1c(C)nc(N2CCSCC2)[nH]c1=O | i | i | i | i | i | i
CCCn1c(C(C)Nc2nc(-c3cc(Cl)c(N)c(Cl)c3)cs2)nc2cc(Cl)c(N3CCCCC3)cc21 (stereo not drawn) | i | 18µM | i | i | i | ?
CCOc1ccc(S(=O)(=O)N(C)c2ccc(OCC(=O)Nc3ccccc3F)cc2)cc1 | i | ? | i | i | i | ?
Cc1cc2cc(C)c3nnc(SCC(=O)Nc4ccc(S(=O)(=O)N5CCCCC5C)cc4)n3c2cc1C (stereo not drawn) | i | ? | i | i | i | 10µM
COc1ccc(/C=C/C(=O)NC(=S)NNC(=O)c2cccs2)cc1OC | i | ? | i | i | i | ?
CCc1ccccc1NC(=O)c1cc(S(=O)(=O)N2CCc3ccccc32)ccc1F | ? | 16µM | nt | nt | i | 10µM
COc1ccc(S(=O)(=O)N2CCCCCC2)cc1N(C)S(=O)(=O)c1ccc(C)cc1 | ? | ? | i | i | i | 13µM
COc1cc(OC)c(/C=C/c2ccc3ccccc3[n+]2[O-])c(OC)c1 | i | ? | nt | nt | i | ?
O=C1OCCN1C(=O)[C@H]1[C@H](c2ccccc2)C(c2cccc(Cl)c2)=NN1c1ccccc1 | ? | i | i | i | i | i
CN(C)c1ccc(NC(=O)CSc2nnc(-c3ccco3)c(-c3ccco3)n2)cc1 | i | ? | i | i | i | 16µM
CCCOc1ccc(F)cc1-c1cc(C(=O)Nc2ccc(C(C)C)cc2)[nH]n1 | ? | ? | i | nt | i | 26µM
CCCOc1ccc(F)cc1-c1cc(C(=O)NCc2cccs2)[nH]n1 | ? | 23µM | ? | nt | i | 7.3µM
CCOc1ccc(CCNC(=O)c2cc3c(C)nccc3[nH]c2=O)cc1OCC | i | 11.6µM | i | i | i | 13µM
Cc1ccc(NC(=O)CCn2cccn2)cc1Cl | i | i | nt | nt | i | i
CCc1ccccc1NC(=O)CN1CCN(CC(=O)Nc2cc(C)ccc2OC)CC1 | i | ? | i | i | i | 6.51µM
CCOc1cc(-c2cc(-c3ccc(C)cc3)nc(N)c2C#N)ccc1O | ? | ? | i | i | i | 21µM
CC(C)/C(O)=C1/C(=O)OC(c2ccoc2)[C@@]2(C)C(O)C(O)[C@@]34OC5(C)OC67CC(C)(C(O)[C@@]6(O)C(O)[C@@]3(O5)C12)C(CC(=O)O)[C@@]74C (stereo partly drawn) | nt | i | nt | nt | nt | i
CCOc1ccc(/C=N/NC(=O)c2ccc(O)cc2)cc1CN1CC2CC(C1)c1cccc(=O)n1C2 (stereo not drawn) | i | ? | i | i | i | ?
CC(C)(C)OC(=O)C[C@H]1C/C=C\C[C@@H](CC(=O)N(CCO)Cc2ccccc2)C(=O)NC[C@H](c2ccccc2)OC1=O | i | 20.6µM | i | i | i | 14.6µM
Cc1cccc(C(=O)Nc2cccc(C(=O)OCc3cc(=O)n4nc(C(C)C)sc4n3)c2)c1 | i | ? | nt | nt | i | 15µM
